In PubChem BioAssay (NCATS):
Results filed as inconclusive are left out. Calls of active or inactive are those of the source. Calls come from the whole dose curve; as a rule, active = well fitted cell-killing curve with a large enough effect; inconclusive = small, poorly fitted or top-dose-only effect, or effect the other way; inactive = flat fitted curve, though single readings scatter.

Legend:
Experiment in all cases: Primary qHTS to identify gynecologic anti-cancer compounds using libraries of approved drugs and bioactive compounds (AID 1345084); note: nearly all actives have a fitted effect of over 55% in size
C33A = settings: Gynecologic cancer cell panel viability, ATPlite luminescence, 48 h; series mostly up to 57.5 µM
Method in brief: (§1)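 Cells, 1,000 per well, were allowed to settle for 16 h at 37 C before compound addition. Five concentrations were tested for 48 h, and viability was read by ATPlite luminescence after 15 min at room temperature.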

CAOV3 = settings: Gynecologic cancer cell panel viability, ATPlite luminescence, 48 h; series mostly up to 57.5 µM
Method in brief: as §1

CASKI = settings: Gynecologic cancer cell panel viability, ATPlite luminescence, 48 h; series mostly up to 57.5 µM
Method in brief: as §1

Es-2 = settings: Gynecologic cancer cell panel viability, ATPlite luminescence, 48 h; series mostly up to 57.5 µM
Method in brief: as §1

HeLa = settings: Gynecologic cancer cell panel viability, ATPlite luminescence, 48 h; series mostly up to 57.5 µM
Method in brief: as §1

JEG-3 = settings: Gynecologic cancer cell panel viability, ATPlite luminescence, 48 h; series mostly up to 57.5 µM
Method in brief: as §1

OV90 = settings: Gynecologic cancer cell panel viability, ATPlite luminescence, 48 h; series mostly up to 57.5 µM
Method in brief: as §1

SKOV3 = settings: Gynecologic cancer cell panel viability, ATPlite luminescence, 48 h; series mostly up to 57.5 µM
Method in brief: as §1

Tov-21-G = settings: Gynecologic cancer cell panel viability, ATPlite luminescence, 48 h; series mostly up to 57.5 µM
Method in brief: as §1

Tov112D = settings: Gynecologic cancer cell panel viability, ATPlite luminescence, 48 h; series mostly up to 57.5 µM
Method in brief: as §1

Hek293T = settings: Gynecologic cancer cell panel viability, ATPlite luminescence, 48 h, control line for the selectivity index; series mostly up to 57.5 µM
Method in brief: as §1

PA-1 = settings: Gynecologic cancer cell panel viability, ATPlite luminescence, 48 h; series mostly up to 57.5 µM
Method in brief: as §1
% is set by controls: 0 for no effect and ±100 for the full control effect.

CCC(C)/C=C(C)/C=C/C1=CC2=C(Cl)C(=O)C(C)(OC(C)=O)C(=O)C2=CN1C(CCCN=C(N)N)C(=O)O (stereo not drawn)
inactive: Potency (C33A) | Potency (CAOV3) | outcome (CASKI) | Potency (Es-2) | Potency (HeLa) | Potency (JEG-3) | Potency (OV90) | Potency (SKOV3) | Potency (Tov-21-G) | Potency (Tov112D)

CC(O)CCc1ccc(O[C@@H]2O[C@H](CO)[C@@H](O)[C@H](O)[C@H]2O)cc1 (stereo partly drawn)
inactive: Potency (C33A) | Potency (CAOV3) | outcome (CASKI) | Potency (Es-2) | Potency (HeLa) | Potency (Hek293T) | Potency (JEG-3) | Potency (PA-1) | Potency (SKOV3) | Potency (Tov-21-G) | Potency (Tov112D)

CC1(C)CC[C@]2(C(=O)OC3OC(CO)C(O)C(O)C3O)CC[C@]3(C)C(=CCC4[C@@]5(C)C[C@@H](O)[C@H](OC6OC(C(=O)O)C(O)C(O)C6O)C(C)(C)C5CC[C@]43C)[C@@H]2C1 (stereo partly drawn)
inactive: activity change, negative = cytotoxicity (C33A) 5.49% [at 11.6 µM] | activity change, negative = cytotoxicity (CAOV3) -8.39% [at 11.6 µM] | activity change, negative = cytotoxicity (CASKI) 3.29% [at 11.6 µM] | activity change, negative = cytotoxicity (Es-2) -0.905% [at 11.6 µM] | activity change, negative = cytotoxicity (HeLa) 5.76% [at 11.6 µM] | activity change, negative = cytotoxicity (Hek293T) -2.17% [at 11.6 µM] | activity change, negative = cytotoxicity (JEG-3) 17.5% [at 11.6 µM] | activity change, negative = cytotoxicity (OV90) 1.98% [at 11.6 µM] | activity change, negative = cytotoxicity (PA-1) 4.09% [at 11.6 µM] | activity change, negative = cytotoxicity (Tov-21-G) 3.24% [at 11.6 µM] | activity change, negative = cytotoxicity (Tov112D) 0.489% [at 11.6 µM]

COc1cc(O)c2c(c1)C1(OC2=O)C(C)=CC(=O)C1O (stereo not drawn)
inactive: Potency (C33A) | Potency (CAOV3) | outcome (CASKI) | Potency (Es-2) | Potency (HeLa) | Potency (Hek293T) | Potency (JEG-3) | Potency (OV90) | Potency (PA-1) | Potency (Tov-21-G) | Potency (Tov112D)

N#Cc1ccc(C2CCCc3cncn32)cc1 (stereo not drawn)
inactive: Potency (C33A) | Potency (CAOV3) | outcome (CASKI) | Potency (Hek293T) | Potency (JEG-3) | Potency (OV90) | Potency (SKOV3)

CC(C)c1ccc2c(c1)C(O)CC1C(C)(CO)CCCC21C (stereo not drawn)
inactive: Potency (C33A) | Potency (CAOV3) | outcome (CASKI) | Potency (Es-2) | Potency (HeLa) | Potency (Hek293T) | Potency (JEG-3) | Potency (OV90) | Potency (PA-1) | Potency (Tov-21-G) | Potency (Tov112D)

Cc1nc(-c2cccnc2)sc1C(=O)Nc1ccccc1-c1cn2c(CN3CCOCC3)csc2n1
inactive: Potency (C33A) | Potency (CAOV3) | Potency (Es-2) | Potency (HeLa) | Potency (Hek293T) | Potency (JEG-3) | Potency (OV90) | Potency (PA-1) | Potency (SKOV3) | Potency (Tov-21-G) | Potency (Tov112D)

CC(C)=CCC[C@](C)(O[C@@H]1O[C@H](CO[C@@H]2O[C@@H](CO)[C@H](O)[C@H]2O)[C@@H](O)[C@H](O)[C@H]1O)[C@H]1CC[C@]2(C)[C@@H]1[C@H](O)C[C@@H]1[C@@]3(C)CC[C@H](O[C@@H]4O[C@H](CO)[C@@H](O)[C@H](O)[C@H]4O[C@@H]4O[C@H](CO)[C@@H](O)[C@H](O)[C@H]4O)C(C)(C)[C@@H]3CC[C@]12C
inactive: Potency (C33A) | Potency (CAOV3) | outcome (CASKI) | Potency (Es-2) | Potency (HeLa) | Potency (Hek293T) | Potency (JEG-3) | Potency (OV90) | Potency (SKOV3) | Potency (Tov-21-G) | Potency (Tov112D)

CC1(C)C[C@H]2C=C(C=O)[C@]3(C(=O)O)C[C@]3(C)[C@H]2C1
inactive: Potency (C33A) | Potency (CAOV3) | outcome (CASKI) | Potency (HeLa) | Potency (Hek293T) | Potency (JEG-3) | Potency (OV90) | Potency (PA-1) | Potency (Tov-21-G) | Potency (Tov112D)

COC(=O)C1=COC(O[C@@H]2O[C@H](COC(=O)/C=C/c3ccc(O)cc3)[C@@H](O)[C@H](O)[C@H]2O)C2C(CO)=CCC12 (stereo partly drawn)
inactive: Potency (C33A) | Potency (CAOV3) | outcome (CASKI) | Potency (Es-2) | Potency (HeLa) | Potency (JEG-3) | Potency (OV90) | Potency (PA-1) | Potency (SKOV3) | Potency (Tov-21-G) | Potency (Tov112D)

CC1OC(O[C@@H]2[C@@H](O)[C@H](OC(=O)[C@]34CCC(C)(C)C[C@H]3C3=CCC5[C@@]6(C)CC[C@H](O[C@@H]7O[C@H](C(=O)O)[C@@H](O)[C@H](O[C@@H]8OC[C@@H](O)[C@H](O)[C@H]8O)[C@H]7O[C@@H]7O[C@H](CO)[C@H](O)[C@H](O)[C@H]7O)[C@@](C)(C=O)C6CC[C@@]5(C)[C@]3(C)C[C@H]4O)O[C@H](C)[C@@H]2OC2OC(C)C(OC3OCC(O)C(O)C3O)C(O)C2O)C(O)C(O)C1O (stereo partly drawn)
inactive: activity change, negative = cytotoxicity (C33A) 2.48% [at 6.55 µM] | activity change, negative = cytotoxicity (CASKI) 19.4% [at 6.55 µM] | activity change, negative = cytotoxicity (Es-2) -0.176% [at 6.55 µM] | activity change, negative = cytotoxicity (HeLa) 18.4% [at 6.55 µM] | activity change, negative = cytotoxicity (Hek293T) 1.68% [at 6.55 µM] | activity change, negative = cytotoxicity (JEG-3) 0.0438% [at 6.55 µM] | activity change, negative = cytotoxicity (OV90) 6.42% [at 6.55 µM] | activity change, negative = cytotoxicity (PA-1) -6.4% [at 6.55 µM] | activity change, negative = cytotoxicity (SKOV3) -2.08% [at 6.55 µM] | activity change, negative = cytotoxicity (Tov-21-G) 5.64% [at 6.55 µM] | activity change, negative = cytotoxicity (Tov112D) 10.7% [at 6.55 µM]

CC1=C2C[C@@]3(C)[C@@H](CCC[C@@H]3C)C[C@@]2(O)OC1=O
inactive: Potency (C33A) | outcome (CASKI) | Potency (Es-2) | Potency (HeLa) | Potency (Hek293T) | Potency (JEG-3) | Potency (OV90) | Potency (PA-1) | Potency (SKOV3) | Potency (Tov-21-G) | Potency (Tov112D)

O=C(O)c1ccnc(-c2cc(C(=O)NCCc3ccccc3)ccn2)c1
inactive: Potency (CAOV3) | outcome (CASKI) | Potency (Es-2) | Potency (HeLa) | Potency (Hek293T) | Potency (JEG-3) | Potency (OV90) | Potency (PA-1) | Potency (SKOV3) | Potency (Tov-21-G) | Potency (Tov112D)

CC(C)c1ccc2c(c1)C(O)CC1C(C)(C(=O)O)CCCC21C (stereo not drawn)
inactive: Potency (C33A) | outcome (CASKI) | Potency (Es-2) | Potency (HeLa) | Potency (Hek293T) | Potency (JEG-3) | Potency (OV90) | Potency (PA-1) | Potency (SKOV3) | Potency (Tov-21-G) | Potency (Tov112D)

C=C1[C@H](OC(C)=O)[C@H]2[C@@H](OC(=O)c3ccccc3)[C@@H](C)C[C@]2(O)[C@@H](OC(C)=O)[C@H](C)/C=C/C(C)(C)C(=O)[C@H](OC(C)=O)[C@H]1OC(C)=O
inactive: Potency (CAOV3) | Potency (Es-2) | Potency (HeLa) | Potency (Hek293T) | Potency (JEG-3) | Potency (OV90) | Potency (PA-1) | Potency (SKOV3) | Potency (Tov-21-G) | Potency (Tov112D)
